The target in assay [1] is Cell division control protein 42 homolog (Homo sapiens) (UniProt P60953). Nature of the assay: inhibition of fluorescent GTP binding to constitutively active Cdc42 – biochemical, multiplex bead flow cytometry, Bodipy-FL-GTP, dose response (AID 1333;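 active = fitted half-maximal concentration within the tested dose range, moderate curve steepness, a statistically real signal drop, and little compound fluorescence or tag-binding interference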). On the technique in general: A flow cytometer gives signals particle by particle.
Assay [2] shares this target. Nature of the assay: inhibition of fluorescent GTP binding to wildtype Cdc42 – biochemical, multiplex bead flow cytometry, Bodipy-FL-GTP, dose response (AID 1334). The note with it: bead-based flow cytometry, Bodipy-FL-GTP binding to GST-Cdc42; at 100 µM (top of the series) unless noted.
Assay [3] deals with GTPase HRas (Homo sapiens) (UniProt P01112). The assay can be described thus: Ras wt fluorescent GTP loading blockade – biochemical, wildtype, multiplex bead flow cytometry, dose response (AID 1335;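 active = fitted half-maximal concentration within 10 nM to 100 µM, steepness 0.5 to 2, significant signal drop, low assay interference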). The following applies: bead-based flow cytometry, Bodipy-GTP binding to GST-Ras; at 100 µM (top of the series) unless noted.
The test system of assay [4] is Ras-related protein Rab-7a (dog), GTP binding. Nature of the assay: blockers of fluorescent GTP binding to Rab7 – biochemical, wildtype, multiplex bead flow cytometry, dose response (AID 1336; call rule not given here).
Assay [5] addresses Ras-related C3 botulinum toxin substrate 1 (Homo sapiens) (UniProt P63000). The assay can be described thus: inhibition of wildtype Rac1 nucleotide loading – biochemical, multiplex bead flow cytometry, dose response (AID 1340;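 active = dose curve with midpoint inside tested range, moderate steepness, plateau gap beyond fit error, low compound glow and bead-link interference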). The note with it: GST-Rac1 beads, Bodipy-FL-GTP binding; at 100 µM (top of the series) unless noted.
Assay [6] concerns the target GTPase HRas (Homo sapiens) (UniProt P01112). The assay can be described thus: blockade of GTP loading onto mutant Ras – biochemical, activated mutant, multiplex bead flow cytometry, dose response (AID 1341;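 active = dose-response curve with midpoint inside the tested range, moderate steepness, significant amplitude and little compound fluorescence or bead-attachment interference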;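 also: GST-tagged constitutively activated Ras mutant immobilized on beads and multiplexed with other GTPases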).

For part of these data: Measured potencies and affinities stand elsewhere. Calls of active or inactive are those of the source.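 The calls were made as follows, unless noted: active = fitted half-maximal concentration within the tested range, moderate curve steepness, significant signal drop, and little compound fluorescence or bead-linkage interference; inactive = the rest.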

Cell division control protein 42 homolog (Homo sapiens), sequence (P60953 whole entry, looked up): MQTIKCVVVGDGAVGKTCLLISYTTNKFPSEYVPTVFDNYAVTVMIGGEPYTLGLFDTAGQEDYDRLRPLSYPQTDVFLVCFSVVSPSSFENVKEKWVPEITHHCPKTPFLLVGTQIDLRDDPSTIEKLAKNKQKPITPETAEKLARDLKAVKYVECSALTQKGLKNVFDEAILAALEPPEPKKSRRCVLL
GTPase HRas (Homo sapiens), sequence (P01112 whole entry, looked up): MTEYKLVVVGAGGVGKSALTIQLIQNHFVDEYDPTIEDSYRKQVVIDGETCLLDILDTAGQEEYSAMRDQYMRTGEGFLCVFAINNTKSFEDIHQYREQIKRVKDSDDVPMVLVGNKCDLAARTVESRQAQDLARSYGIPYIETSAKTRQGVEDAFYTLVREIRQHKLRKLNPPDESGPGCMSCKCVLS

As to `C=CCN1C(=O)/C(=C/c2ccc(N(C)C)cc2)S/C1=N\c1nnc(CC)s1`, the result in assay [1], in assay [4] and in assay [6] was inactive. This compound yielded a fluorescence, percent of control (lower = inhibition) in assay [2] of 74.8%. The same compound came in with a GTP binding, percent of control in assay [3] of 90.2%. Besides, the GTP binding signal, raw median fluorescence (lower = inhibition) (MCF (arbitrary fluorescence units)) in assay [5] worked out at 231.

For `Cc1cc(C)cc(OCCSc2nc3ccccc3n2CC(=O)O)c1`, the compound was classed as inactive in assay [1], in assay [4] and in assay [6]. In assay [2], this compound yielded a fluorescence, percent of control (lower = inhibition) of 58.4%. Moreover, the GTP binding, percent of control in assay [3] came out at 87.4%. For the same compound, the GTP binding signal, raw median fluorescence (lower = inhibition) (MCF (arbitrary fluorescence units)) in assay [5] was determined as 31.

With `CCCCCCOc1ccc(C#CC(=O)c2ccc([N+](=O)[O-])cc2)cc1`, the compound was classed as inactive in assay [1], in assay [4] and in assay [6]. For the same compound, the fluorescence, percent of control (lower = inhibition) in assay [2] came to 54.3%. The compound further came in with a GTP binding, percent of control in assay [3] of 199%. Besides, in assay [5], the GTP binding signal, raw median fluorescence (lower = inhibition) (MCF (arbitrary fluorescence units)) came out at 56.6.

For `N=c1oc2ccc3ccccc3c2cc1-c1nc(-c2ccccc2)cs1`, the outcome in assay [1], in assay [4] and in assay [6] was inactive. The fluorescence, percent of control (lower = inhibition) in assay [2] was found to be 32.3%. This compound also had a GTP binding, percent of control in assay [3] of 75%. In assay [5], this compound came in with a GTP binding signal, raw median fluorescence (lower = inhibition) (MCF (arbitrary fluorescence units)) of 209.

Consider `COc1ccc(OC)c(/C=N/NC(=O)c2ccc(Cn3cc([N+](=O)[O-])cn3)o2)c1`, for which the compound was classed as inactive in assay [1], in assay [4] and in assay [6]. Further, in assay [2], the fluorescence, percent of control (lower = inhibition) is 30.5%. The GTP binding, percent of control in assay [3] was 66.3%. The compound also came in with a GTP binding signal, raw median fluorescence (lower = inhibition) (MCF (arbitrary fluorescence units)) in assay [5] of 159.

Regarding `COc1cc(/C=N/NC(=O)Nc2cccc3nsnc23)cc(OC)c1OC`, the outcome in assay [1], in assay [4] and in assay [6] was inactive. The compound also yielded a fluorescence, percent of control (lower = inhibition) in assay [2] of 60.6%. Further, the GTP binding, percent of control in assay [3] amounted to 105%. In assay [5], this compound returned a GTP binding signal, raw median fluorescence (lower = inhibition) (MCF (arbitrary fluorescence units)) of 126.

In the case of `COc1ccc(CCNc2cc(=O)[nH]c(N)n2)cc1`, the result in assay [1], in assay [4] and in assay [6] was inactive. The compound further came in with a fluorescence, percent of control (lower = inhibition) in assay [2] of 34.1%. The same compound gave a GTP binding, percent of control in assay [3] of 48.2%. The compound further had a GTP binding signal, raw median fluorescence (lower = inhibition) (MCF (arbitrary fluorescence units)) in assay [5] of 94.3.

For `Cc1ccc(OCCn2c(SCC(=O)O)nc3ccccc32)cc1`, the result in assay [1], in assay [4] and in assay [6] was inactive. For the same compound, in assay [2], the fluorescence, percent of control (lower = inhibition) was 59%. The compound also showed a GTP binding, percent of control in assay [3] of 86.2%. Further, the GTP binding signal, raw median fluorescence (lower = inhibition) (MCF (arbitrary fluorescence units)) in assay [5] came to 35.2.

On to `O=C(CSc1n[nH]c(=O)[nH]c1=O)N/N=C/c1ccccc1`, for which the compound was called inactive in assay [1], in assay [4] and in assay [6]. The compound also returned a fluorescence, percent of control (lower = inhibition) in assay [2] of 49.5%. In assay [3], this compound came in with a GTP binding, percent of control of 61.4%. The compound also yielded a GTP binding signal, raw median fluorescence (lower = inhibition) (MCF (arbitrary fluorescence units)) in assay [5] of 197.

On to `CCCCn1c(O)c(/C=C/C=C/C=Nc2ccccc2)sc1=S`, for which the compound was called inactive in assay [1], in assay [4] and in assay [6]. The same compound yielded a fluorescence, percent of control (lower = inhibition) in assay [2] of 29.8%. In assay [3], this compound registered a GTP binding, percent of control of 68.3%. The GTP binding signal, raw median fluorescence (lower = inhibition) (MCF (arbitrary fluorescence units)) in assay [5] is 216.

As for `Cc1cccc(COc2nc3ccccc3cc2C(=O)O)c1`, the outcome in assay [1], in assay [4] and in assay [6] was inactive. Also, in assay [2], the fluorescence, percent of control (lower = inhibition) came to 54.8%. In assay [3], the GTP binding, percent of control worked out at 213%. Moreover, the GTP binding signal, raw median fluorescence (lower = inhibition) (MCF (arbitrary fluorescence units)) in assay [5] was found to be 52.2.

For `CNC(=S)N=Nc1c(O)[nH]c2ccccc12`, the compound was classed as inactive in assay [1], in assay [4] and in assay [6]. The compound further showed a fluorescence, percent of control (lower = inhibition) in assay [2] of 36.2%. Further, in assay [3], the GTP binding, percent of control came out at 47%. The compound further showed a GTP binding signal, raw median fluorescence (lower = inhibition) (MCF (arbitrary fluorescence units)) in assay [5] of 128.

Consider `Cc1nn(Cc2ccccc2)c(C)c1NC(=O)CSc1nc2c(c(C(F)(F)F)n1)CCc1ccccc1-2`, for which the result in assay [1], in assay [4] and in assay [6] was inactive. This compound also came in with a fluorescence, percent of control (lower = inhibition) in assay [2] of 33.3%. In addition, the GTP binding, percent of control in assay [3] came to 73.5%. In assay [5], the GTP binding signal, raw median fluorescence (lower = inhibition) (MCF (arbitrary fluorescence units)) is 175.

As for `O=C(CCc1ccc(S(=O)(=O)NCCc2ccccc2)cc1)Nc1ccc2c(c1)OCO2`, the compound was classed as inactive in assay [1], in assay [4] and in assay [6]. The fluorescence, percent of control (lower = inhibition) in assay [2] was 52.3%. The same compound yielded a GTP binding, percent of control in assay [3] of 67.2%. Besides, in assay [5], the GTP binding signal, raw median fluorescence (lower = inhibition) (MCF (arbitrary fluorescence units)) was 212.

Turning to `Cc1ccc(NC(=S)Nc2ccc3nc(-c4ccccn4)c(-c4ccccn4)nc3c2)cc1C`, the compound was classed as inactive in assay [1], in assay [4] and in assay [6]. Moreover, in assay [2], the fluorescence, percent of control (lower = inhibition) came out at 53.7%. Further, in assay [3], the GTP binding, percent of control came to 69%. This compound gave a GTP binding signal, raw median fluorescence (lower = inhibition) (MCF (arbitrary fluorescence units)) in assay [5] of 0.

Values taken from PubChem BioAssay.
